# Tests used:
# [1] = target: Tyrosine-protein kinase CSK (Homo sapiens) (UniProt P41240); conditions: at 1 µM;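 also: each value is an averaged inhibition reading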
# [2] = target: T1, Discoidin domain-containing receptor 2 (Homo sapiens) (UniProt Q16832); conditions: at 0.1 µM
# T1 sequence (whole entry): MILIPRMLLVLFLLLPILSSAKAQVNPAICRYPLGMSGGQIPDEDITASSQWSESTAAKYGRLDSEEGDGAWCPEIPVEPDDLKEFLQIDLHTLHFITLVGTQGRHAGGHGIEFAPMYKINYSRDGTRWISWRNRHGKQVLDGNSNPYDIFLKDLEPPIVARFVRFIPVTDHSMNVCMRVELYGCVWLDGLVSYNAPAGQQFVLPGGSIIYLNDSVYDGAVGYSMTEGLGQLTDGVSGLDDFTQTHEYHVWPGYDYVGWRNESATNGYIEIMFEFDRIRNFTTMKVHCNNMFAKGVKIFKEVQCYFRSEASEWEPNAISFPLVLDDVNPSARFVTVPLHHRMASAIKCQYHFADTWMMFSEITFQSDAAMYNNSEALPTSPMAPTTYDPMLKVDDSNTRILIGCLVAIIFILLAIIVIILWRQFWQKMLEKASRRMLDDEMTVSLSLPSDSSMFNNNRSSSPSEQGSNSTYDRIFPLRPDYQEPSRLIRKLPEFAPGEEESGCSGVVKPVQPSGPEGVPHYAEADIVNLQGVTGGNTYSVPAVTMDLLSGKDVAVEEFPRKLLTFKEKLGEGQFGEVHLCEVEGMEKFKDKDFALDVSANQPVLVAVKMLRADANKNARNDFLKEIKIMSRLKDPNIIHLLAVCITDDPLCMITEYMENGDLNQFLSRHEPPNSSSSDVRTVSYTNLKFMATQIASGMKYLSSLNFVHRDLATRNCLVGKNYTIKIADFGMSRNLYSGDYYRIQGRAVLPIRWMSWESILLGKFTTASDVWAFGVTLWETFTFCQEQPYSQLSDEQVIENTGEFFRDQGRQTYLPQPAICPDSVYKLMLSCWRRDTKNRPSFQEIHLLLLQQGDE
# [3] = target: T1, Discoidin domain-containing receptor 2 (Homo sapiens); conditions: at 1 µM
# [4] = target: Epidermal growth factor receptor (Homo sapiens) (UniProt P00533); conditions: at 0.1 µM
# Chain of Epidermal growth factor receptor (Homo sapiens) (P00533 whole entry): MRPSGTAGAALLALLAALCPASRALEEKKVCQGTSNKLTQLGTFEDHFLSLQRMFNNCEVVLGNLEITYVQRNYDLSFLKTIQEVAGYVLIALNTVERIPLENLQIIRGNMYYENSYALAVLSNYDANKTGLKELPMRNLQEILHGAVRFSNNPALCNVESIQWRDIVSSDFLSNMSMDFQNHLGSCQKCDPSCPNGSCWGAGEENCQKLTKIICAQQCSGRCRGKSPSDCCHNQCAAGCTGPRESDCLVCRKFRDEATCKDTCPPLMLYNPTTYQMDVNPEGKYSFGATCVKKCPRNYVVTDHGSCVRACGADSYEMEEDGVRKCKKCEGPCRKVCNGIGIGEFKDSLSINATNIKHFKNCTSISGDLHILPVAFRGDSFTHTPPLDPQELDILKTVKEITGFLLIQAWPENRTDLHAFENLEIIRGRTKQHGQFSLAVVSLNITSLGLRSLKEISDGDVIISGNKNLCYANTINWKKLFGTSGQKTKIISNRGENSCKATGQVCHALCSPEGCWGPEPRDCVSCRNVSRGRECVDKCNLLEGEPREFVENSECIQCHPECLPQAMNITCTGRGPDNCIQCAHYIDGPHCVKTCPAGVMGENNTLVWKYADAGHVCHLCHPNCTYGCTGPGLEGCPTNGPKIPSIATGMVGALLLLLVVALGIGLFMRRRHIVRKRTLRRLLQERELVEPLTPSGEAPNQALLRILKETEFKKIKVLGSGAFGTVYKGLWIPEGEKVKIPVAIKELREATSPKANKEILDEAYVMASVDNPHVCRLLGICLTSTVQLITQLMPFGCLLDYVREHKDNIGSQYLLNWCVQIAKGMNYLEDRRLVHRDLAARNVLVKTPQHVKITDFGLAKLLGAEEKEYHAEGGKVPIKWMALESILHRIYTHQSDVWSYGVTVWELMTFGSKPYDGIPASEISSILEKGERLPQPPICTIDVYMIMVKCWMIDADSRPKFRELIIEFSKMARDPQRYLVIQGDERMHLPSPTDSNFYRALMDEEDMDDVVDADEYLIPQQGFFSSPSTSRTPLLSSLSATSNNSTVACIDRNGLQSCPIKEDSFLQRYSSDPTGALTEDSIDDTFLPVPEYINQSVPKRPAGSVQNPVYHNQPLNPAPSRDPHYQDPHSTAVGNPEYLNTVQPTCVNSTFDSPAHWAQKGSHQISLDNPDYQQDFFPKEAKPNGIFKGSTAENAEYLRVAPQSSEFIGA
# [5] = target: Epidermal growth factor receptor (Homo sapiens) (UniProt P00533); conditions: at 1 µM
# [6] = tested on: Epidermal growth factor receptor (Homo sapiens), P00533 [L858R]; conditions: at 0.1 µM
# Chain of Epidermal growth factor receptor (Homo sapiens), P00533 [L858R] (P00533 whole entry L858R): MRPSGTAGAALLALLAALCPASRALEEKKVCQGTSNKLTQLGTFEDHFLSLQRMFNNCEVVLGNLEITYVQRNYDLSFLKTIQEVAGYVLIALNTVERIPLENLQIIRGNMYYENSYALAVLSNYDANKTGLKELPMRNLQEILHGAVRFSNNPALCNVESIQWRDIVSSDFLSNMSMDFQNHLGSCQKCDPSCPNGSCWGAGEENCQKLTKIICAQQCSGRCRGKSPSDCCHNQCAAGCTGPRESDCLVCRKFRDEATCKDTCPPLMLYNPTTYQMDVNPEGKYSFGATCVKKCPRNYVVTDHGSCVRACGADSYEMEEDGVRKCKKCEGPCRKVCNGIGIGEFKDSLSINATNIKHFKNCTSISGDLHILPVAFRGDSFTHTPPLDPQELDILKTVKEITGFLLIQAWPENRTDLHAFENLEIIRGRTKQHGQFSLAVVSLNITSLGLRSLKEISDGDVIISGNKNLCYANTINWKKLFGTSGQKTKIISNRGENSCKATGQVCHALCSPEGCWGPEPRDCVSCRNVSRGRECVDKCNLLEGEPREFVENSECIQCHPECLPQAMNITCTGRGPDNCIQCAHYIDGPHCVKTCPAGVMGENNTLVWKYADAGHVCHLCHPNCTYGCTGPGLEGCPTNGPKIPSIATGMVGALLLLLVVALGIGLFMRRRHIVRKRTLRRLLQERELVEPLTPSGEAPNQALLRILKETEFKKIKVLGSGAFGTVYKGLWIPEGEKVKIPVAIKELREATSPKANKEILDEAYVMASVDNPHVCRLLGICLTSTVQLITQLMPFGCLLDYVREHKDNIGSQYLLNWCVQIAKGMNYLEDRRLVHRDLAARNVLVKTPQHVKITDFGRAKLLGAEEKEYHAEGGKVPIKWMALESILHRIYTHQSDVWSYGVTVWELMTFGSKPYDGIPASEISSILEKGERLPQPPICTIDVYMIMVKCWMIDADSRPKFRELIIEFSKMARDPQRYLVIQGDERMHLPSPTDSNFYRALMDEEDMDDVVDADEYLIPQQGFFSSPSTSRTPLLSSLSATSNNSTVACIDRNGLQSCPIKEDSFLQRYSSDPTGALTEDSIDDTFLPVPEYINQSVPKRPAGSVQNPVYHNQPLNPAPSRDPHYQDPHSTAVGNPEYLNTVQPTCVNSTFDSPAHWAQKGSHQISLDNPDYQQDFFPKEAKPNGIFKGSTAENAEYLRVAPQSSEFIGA
# [7] = tested on: Epidermal growth factor receptor (Homo sapiens), P00533 [L858R]; conditions: at 1 µM
# [8] = tested on: Epidermal growth factor receptor (Homo sapiens), P00533 [L861Q]; conditions: at 0.1 µM
# Chain of Epidermal growth factor receptor (Homo sapiens), P00533 [L861Q] (P00533 whole entry L861Q): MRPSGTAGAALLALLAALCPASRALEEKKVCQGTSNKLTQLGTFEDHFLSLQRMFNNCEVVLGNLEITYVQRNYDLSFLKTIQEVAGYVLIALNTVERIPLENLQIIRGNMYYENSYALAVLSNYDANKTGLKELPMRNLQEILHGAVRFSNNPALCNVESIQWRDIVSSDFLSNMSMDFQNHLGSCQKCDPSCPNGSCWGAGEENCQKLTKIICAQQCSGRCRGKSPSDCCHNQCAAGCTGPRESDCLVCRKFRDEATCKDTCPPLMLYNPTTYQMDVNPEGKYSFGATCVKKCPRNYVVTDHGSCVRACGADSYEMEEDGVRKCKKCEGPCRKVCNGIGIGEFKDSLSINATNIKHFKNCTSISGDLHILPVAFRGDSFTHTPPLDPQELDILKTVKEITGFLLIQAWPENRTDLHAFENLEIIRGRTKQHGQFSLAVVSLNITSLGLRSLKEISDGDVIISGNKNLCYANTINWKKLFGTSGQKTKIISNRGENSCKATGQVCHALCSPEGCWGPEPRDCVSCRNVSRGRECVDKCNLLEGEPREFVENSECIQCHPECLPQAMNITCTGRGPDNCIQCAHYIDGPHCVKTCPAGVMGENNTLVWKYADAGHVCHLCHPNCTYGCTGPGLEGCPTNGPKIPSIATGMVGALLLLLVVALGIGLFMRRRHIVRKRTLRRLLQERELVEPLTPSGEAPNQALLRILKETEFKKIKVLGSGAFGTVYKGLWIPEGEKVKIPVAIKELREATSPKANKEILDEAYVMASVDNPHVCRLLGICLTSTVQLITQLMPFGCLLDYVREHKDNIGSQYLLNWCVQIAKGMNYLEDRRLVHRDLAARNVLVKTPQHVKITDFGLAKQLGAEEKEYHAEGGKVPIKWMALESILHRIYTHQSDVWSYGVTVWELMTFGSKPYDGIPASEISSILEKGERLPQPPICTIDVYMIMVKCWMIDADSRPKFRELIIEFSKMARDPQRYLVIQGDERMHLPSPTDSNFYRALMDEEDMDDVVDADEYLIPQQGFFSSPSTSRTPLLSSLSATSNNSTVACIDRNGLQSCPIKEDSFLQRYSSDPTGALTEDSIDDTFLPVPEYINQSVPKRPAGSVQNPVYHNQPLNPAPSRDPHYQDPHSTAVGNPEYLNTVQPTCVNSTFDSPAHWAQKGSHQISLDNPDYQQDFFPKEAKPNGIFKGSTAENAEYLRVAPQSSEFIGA
# [9] = tested on: Epidermal growth factor receptor (Homo sapiens), P00533 [L861Q]; conditions: at 1 µM
# [10] = tested on: Epidermal growth factor receptor (Homo sapiens), P00533 [T790M]; conditions: at 0.1 µM
# Chain of Epidermal growth factor receptor (Homo sapiens), P00533 [T790M] (P00533 whole entry T790M): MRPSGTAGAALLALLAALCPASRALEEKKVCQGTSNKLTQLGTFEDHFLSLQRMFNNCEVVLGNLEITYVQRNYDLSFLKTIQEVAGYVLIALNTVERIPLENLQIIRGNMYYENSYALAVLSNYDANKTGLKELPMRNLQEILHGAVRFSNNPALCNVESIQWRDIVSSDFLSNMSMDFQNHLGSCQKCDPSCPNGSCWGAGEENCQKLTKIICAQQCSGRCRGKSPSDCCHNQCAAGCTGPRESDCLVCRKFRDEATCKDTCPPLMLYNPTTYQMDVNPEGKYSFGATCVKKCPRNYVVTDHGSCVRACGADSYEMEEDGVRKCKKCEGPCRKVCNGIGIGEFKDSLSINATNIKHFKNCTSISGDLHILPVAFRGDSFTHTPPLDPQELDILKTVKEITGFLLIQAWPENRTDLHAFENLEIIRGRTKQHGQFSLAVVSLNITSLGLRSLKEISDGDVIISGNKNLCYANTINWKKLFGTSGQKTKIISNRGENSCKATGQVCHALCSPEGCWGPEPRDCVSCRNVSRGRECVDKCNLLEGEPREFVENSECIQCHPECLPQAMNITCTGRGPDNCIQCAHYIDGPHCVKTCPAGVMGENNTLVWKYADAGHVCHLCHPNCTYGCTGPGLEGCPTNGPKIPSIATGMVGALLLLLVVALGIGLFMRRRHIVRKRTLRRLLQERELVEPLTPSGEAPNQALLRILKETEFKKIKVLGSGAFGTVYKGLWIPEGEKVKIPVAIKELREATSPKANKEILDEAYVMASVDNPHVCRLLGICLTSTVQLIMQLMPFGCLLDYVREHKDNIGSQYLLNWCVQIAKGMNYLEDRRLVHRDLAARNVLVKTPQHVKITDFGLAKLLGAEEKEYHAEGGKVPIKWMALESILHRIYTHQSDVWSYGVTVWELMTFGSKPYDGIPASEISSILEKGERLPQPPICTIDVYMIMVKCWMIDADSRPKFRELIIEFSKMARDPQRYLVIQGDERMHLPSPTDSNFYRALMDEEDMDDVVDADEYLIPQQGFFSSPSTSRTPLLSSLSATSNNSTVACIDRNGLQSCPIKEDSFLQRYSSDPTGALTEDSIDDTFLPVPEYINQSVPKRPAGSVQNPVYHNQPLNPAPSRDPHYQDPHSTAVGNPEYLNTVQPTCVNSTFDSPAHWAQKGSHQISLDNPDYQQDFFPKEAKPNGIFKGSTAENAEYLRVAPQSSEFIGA
Compound,inhibition [1] [%],inhibition [2] [%],inhibition [3] [%],inhibition [4] [%],inhibition [5] [%],inhibition [6] [%],inhibition [7] [%],inhibition [8] [%],inhibition [9] [%],inhibition [10] [%]
CCc1nccc2c1nc(-c1nonc1N)n2CC,-3.01,1.17,2.38,6.7,7.54,0.22,-2.09,-1.13,-0.05,-1.16
CS(=O)(=O)CCNCc1ccc(-c2ccc3ncnc(Nc4ccc(OCc5ccccc5)c(Br)c4)c3c2)o1,4.59,1.43,1.04,69.5,81.6,49.3,91.2,48.1,83.7,4.96
COc1cc(Nc2ncc3c(C)nc(-c4cccc(C(F)(F)F)c4)n3n2)cc(OC)c1OC,12.9,0.31,0.73,-0.06,0.98,4.13,4.89,2.74,8.43,1.49
CCC(=O)Nc1ccc(C)c(-c2ccc(C(=O)NCC3CC3)cc2)c1,4.34,1.85,2.57,6.56,6.12,2.49,5.47,3.28,4.44,0.82
COc1cc2ncn(-c3cc(OCCc4ccccc4)c(C(N)=O)s3)c2cc1OC,2.94,0.75,2.48,7.08,7.65,2.45,9.43,0.8,0.3,0.19
CCc1cccc(CC)c1/C=C/c1cncc(C(=O)NC)c1,0.54,1.3,6.62,3.24,6.32,4.88,3.92,1.32,2.46,2.4
CNC(=O)c1cncc(/C=C/c2c(C)cccc2C)c1,24.6,7.93,36.8,-2.83,5.96,7.48,41.4,1.86,8.46,-0.41
CCS(=O)(=O)c1ccc(OC)c(Nc2ncc(-c3ccccc3Cl)o2)c1,1.96,3.73,8.46,-0.49,0.66,-1.25,7.46,2.33,1.22,1.78
CS(=O)(=O)CCNCc1cc(-c2cc3c(Nc4ccc(OCc5cccc(F)c5)c(Cl)c4)ncnc3s2)cs1,4.58,4.67,6.01,61.5,83.7,18.1,61.2,31.4,57.8,0.98
O=C1NC(=O)C(c2cccc(Cl)c2)=C1Nc1ccc(Cl)c(C(=O)O)c1,1.91,3.06,4.88,1.44,2.17,1.51,5.24,1.41,2.94,1
Cc1nnc(-c2ccc(C)c(-c3ccc(C(=O)NCc4ccc(Cl)cc4)cc3)c2)o1,5.62,0.22,-0.21,-3.58,-0.27,1.36,2.71,2.71,1.09,0.7
O=C(Nc1n[nH]c2cc(-c3cc(F)ccc3F)ccc12)C1CC1,2.29,2.61,4.77,1.18,2.02,1.19,3.64,2.35,-0.56,0.87
COc1cc2ncn(-c3cc(OCc4ccccc4C(F)(F)F)c(C(C)=O)s3)c2cc1OC,3.13,3.54,5.22,-0.8,1.81,-2.47,3.36,1.73,0.09,2.46
c1ccc(Oc2ccc(Nc3ncc(-c4ccccc4)o3)cc2)cc1,1.07,0.51,0.6,1.92,3.79,1.22,0.93,1.49,3.06,0.57
O=C1Nc2ccccc2/C1=C/Nc1ccc(-n2cncn2)cc1,7.33,-0.37,0.37,4.22,4.08,2.81,4.05,3.11,4.38,2.21
Fc1ccc(-c2ncn(C3CCNCC3)c2-c2ccnc(Oc3ccc4c(c3)OCO4)n2)cc1,6.08,6.32,7.88,5.59,13.1,4.4,18.7,3.06,10.2,2.39
COc1ccc2cc(-c3c(-c4ccncc4)nc(-c4ccc(S(C)(=O)=O)cc4C)n3C)ccc2c1,7.9,-1.21,-5.12,0.26,6.12,1.94,10.5,2.4,10.6,1.37

Compound,inhibition [1] [%],inhibition [2] [%],inhibition [3] [%],inhibition [4] [%],inhibition [5] [%],inhibition [6] [%],inhibition [7] [%],inhibition [8] [%],inhibition [9] [%],inhibition [10] [%]
O=C(Nc1ccc(Oc2ccc3[nH]c(NC(=O)c4ccccc4)nc3c2)cc1)Nc1cc(C(F)(F)F)ccc1F,11.7,24.4,78.7,-0.35,1.11,7.18,6.93,2.47,3.54,2.22
COC(=O)Nc1nc2ccc(Sc3ccc(NC(=O)Nc4cc(C(F)(F)F)ccc4F)cc3)cc2[nH]1,7.52,56.3,83.5,-0.94,2.67,-0.44,2.71,2.04,0.54,0.63
COc1ccc2cc(-c3c(-c4ccncc4)nc(-c4ccc([S+](C)[O-])cc4C)n3C)ccc2c1 (centres undefined),-1.23,-2.64,-4.31,2.02,7.54,-1.17,5.96,-0.12,9.44,-0.7
NC(=O)c1cc(-c2ccc(F)cc2)cc(-c2ccncc2)c1N,5.4,1.42,2.13,-0.24,5.03,5.96,7.27,4.19,7.37,1.23
Fc1ccc(-c2c(-c3ccncc3)nc3n2CCS3)cc1,5.05,0.56,-0.39,-4.84,-0.06,3.61,22.2,1.81,1.46,1.14
COc1cc(Nc2ncc(-c3ccccc3)o2)cc(OC)c1OC,-0.86,0.74,8.58,6.02,13.8,-1.09,-0.27,0.27,0.17,0.05
Fc1ccc(-c2ncn(C3CCNCC3)c2-c2ccnc(Oc3ccc(F)c(F)c3)n2)cc1,2.38,1.67,2.09,-3.12,-0.79,1.05,7.57,3.65,4.21,1.53
O=C(Nc1n[nH]c2nc(-c3ccc(O)cc3)c(Br)cc12)C1CC1,10.9,2.17,4.12,5.76,6.97,5.48,9.71,6.22,7.61,4.95
NS(=O)(=O)c1ccc(Nc2cc(-c3ccc(O)c(F)c3)n[nH]2)cc1,-6.35,-0.38,18.8,0.49,3.68,-2.81,-2,-1.84,0.29,-1.07
COc1cc(C)c(N(C)C(=O)CN(C)C)cc1Nc1nc(Nc2cccc(F)c2C(N)=O)c2cc[nH]c2n1,-1.53,0.29,0.56,-4.88,-1.47,-1.11,1.56,1.84,-2.41,0.93
CN(C)CCOc1ccc(-c2cc(-c3ccc4c(c3)CCC4=NO)c(-c3ccncc3)o2)cc1,-1.46,0.26,1.8,4.94,7.65,-0.5,7.4,-0.03,4.41,-1.42
Fc1ccc(-c2ncn(C3CCNCC3)c2-c2ccnc(Oc3ccc(Oc4ccccc4)cc3)n2)cc1,3.28,2.83,14.8,2.08,4.02,-0.18,11.3,2.06,6.3,1.46
Cc1ccc(C(=O)NC(C)C)cc1-c1ccc(C(=O)NCC2CC2)cc1,,-0.36,0.09,0.3,1.34,-1.62,-1.21,-0.86,-2.64,-0.77
C/C(Nc1ccc(S(N)(=O)=O)cc1)=C1/C(=O)Nc2ccccc21,-4,-0.09,0.07,-1.34,2.48,-0.73,0.1,0.08,0.01,-0.56
COc1ccc2ncn(-c3cc(O[C@H](C)c4ccccc4Cl)c(C(N)=O)s3)c2c1,4.14,1.2,0.87,-5.57,-2.35,0.76,6.08,3.26,1.91,1.16
CN(C)CCCNc1nccc(-c2c(-c3ccc(F)cc3)nn3cc(C(F)(F)F)ccc23)n1,-0.64,5.29,11.1,-2.27,1.24,0.77,2.36,1.57,-2.56,1.53
NC(=O)c1cc(-c2ccncc2)cc(-c2ccccc2)c1N,16.1,4.49,27.6,8.28,18,4.58,39.7,3.24,11.9,1.64

# Source: ChEMBL document CHEMBL1961873, “Compounds: GSK PKIS; Assays: Nanosyn kinase panel” (2012)
